Out of some 48,000 compounds screened, about 13,000 (27%) showed an effect of 50% or more. The list shows a part of the results.
What follows are compounds tested on Wolbachia pipientis (assay: Anti-Wolbachia Cell-Based Screen). Settings: 5 µM.
Format: functional
Parameters: scale not given: in the data most compounds retested in dose-response had high values

First: c1cc(CN2CCOC[C@H]2c2nc(-c3ccncc3)c[nH]2)ccn1
Second: CNS(=O)(=O)c1ccc(C(=O)N2CCCC2c2ccncc2)o1 (stereo not drawn)
The “Percent Effect” value of the first is lower: -7.2% for the first, 101.5% for the second.

Compared with CC(=O)N[C@H]1CN(CC(=O)NCc2ccccc2C)C[C@@H]1C(C)C, CC(=O)Nc1nc(C(=O)N2CCCC2c2ccccc2C)cs1 (stereo not drawn) is lower in “Percent Effect” value: -0.9175% for the first, -3.064% for the second.

Going from CCCc1cc(C(=O)N(CC)Cc2ccncc2)[nH]n1 to O=C(CCc1ccc(F)cc1)NCc1ccnc(NC2CC2)c1, the “Percent Effect” value falls from -8.767% to -8.812%.

Compared with CN1CCN(c2ccc3ccc(C(=O)N4CCCCO4)cn23)CC1.O=C(O)C(F)(F)F, COc1cc(N2CCC3(CCN(C(=O)c4cccnc4)CC3)C2)ncn1.O=C(O)C(F)(F)F is higher in “Percent Effect” value: -14.14% for the first, -2.068% for the second.

Going from Cc1nnc(N2CCCC(CS(N)(=O)=O)C2)c(C#N)c1C (stereo not drawn) to Cc1cccc(CN2CCC(n3cc(CCO)nn3)CC2)c1C, the “Percent Effect” value rises from -0.6364% to 4.105%.

Going from CCOCCN1CCN(Cc2nnc(C3CC3)o2)CC1C (stereo not drawn) to CCCC(C)CN1CCC(n2cc(CCCO)nn2)CC1 (stereo not drawn), the “Percent Effect” value rises from -16.34% to -3.716%.

Compared with CC(C)S(=O)(=O)N1C[C@H]2OC(=O)N(CCc3cccc(Cl)c3)[C@H]2C1, CCCS(=O)(=O)N1C[C@H]2OC(=O)N(CCc3cccc(Cl)c3)[C@H]2C1 is higher in “Percent Effect” value: -13.46% for the first, -3.172% for the second.

First: Cc1ncc(CNC2CC(=O)N(CCc3cccc(Cl)c3)C2)n1C (stereo not drawn)
Second: Cc1ncsc1CNC(=O)N1CCN(Cc2ccccc2)CC1C (stereo not drawn)
The “Percent Effect” value of the first is higher: 82.2% for the first, -7.787% for the second.

First: N#Cc1ccc(N2CCC3(CCCN(c4ccccn4)C3)C2)nc1.O=C(O)C(F)(F)F (stereo not drawn)
Second: O=C(O)C(F)(F)F.c1ccc(N2CCC3(CCCN(c4ncccn4)C3)C2)nc1 (stereo not drawn)
The “Percent Effect” value of the first is lower: -3.068% for the first, 93.44% for the second.

Compared with CN1CCC2(CCCN(c3nccc(C(F)(F)F)n3)C2)CC1.O=C(O)C(F)(F)F, O=C(O)C(F)(F)F.O=C(O)C(F)(F)F.c1cnc(N2CCCC3(CCN(c4ncccn4)C3)C2)nc1 (stereo not drawn) is higher in “Percent Effect” value: -32.78% for the first, 103.8% for the second.

Compared with O=C(O)C(F)(F)F.O=C(O)C(F)(F)F.c1ccc(CN2CCC3(CC2)CN(c2ccccn2)CCO3)nc1, O=C(O)C(F)(F)F.O=C(O)C(F)(F)F.c1ccc(CN2CCC3(CC2)CCN(c2ccccn2)C3)nc1 is higher in “Percent Effect” value: 2.249% for the first, 79.01% for the second.

Going from Fc1ccccc1CN1CCCC2(CCN(c3ncccn3)CC2)C1.O=C(O)C(F)(F)F to COc1cc(N2CCC3(CCCN(Cc4ccccn4)C3)C2)ncn1.O=C(O)C(F)(F)F (stereo not drawn), the “Percent Effect” value rises from 3.614% to 109.9%.

Going from COc1cc(N2CCC3(CCCN(C(=O)c4cccnc4)C3)C2)ncn1.O=C(O)C(F)(F)F (stereo not drawn) to O=C(O)C(F)(F)F.O=S(=O)(C1CC1)N1CCC2(CCCN(c3ncccn3)C2)C1 (stereo not drawn), the “Percent Effect” value rises from -28.04% to 97.03%.

Compared with Fc1ccc(CN2CCC3(CC2)CN(c2ccccn2)CCO3)cc1.O=C(O)C(F)(F)F.O=C(O)C(F)(F)F, O=C(O)C(F)(F)F.O=C(O)C(F)(F)F.c1cc2c(cc1CN1CC[C@H]3CO[C@H](CN4CCCC4)[C@H]3C1)OCO2 is lower in “Percent Effect” value: -6.002% for the first, -12.98% for the second.

First: CC(=O)N1CCC2(CC1)CN(C)C(=O)C[C@H]2C(F)(F)F.Cl
Second: CC(C)C(=O)NC1COC2(CCN(C(=O)c3ccc[nH]3)CC2)C1 (stereo not drawn)
The “Percent Effect” value of the first is lower: -12.08% for the first, 3.438% for the second.

Going from CN1CCN(C(=O)c2ccc(=O)n(C)c2)c2ccccc21 to O=C(c1cc(-n2cccn2)ccn1)N1CCOc2ncccc21, the “Percent Effect” value falls from 6.731% to -22.54%.

Going from CCOc1ccc(-n2nc(C)c(CC(C)=O)c2C)cc1C(N)=O to COCCc1noc(CN(C)C(=O)c2cccc(N3CCCC3=O)c2)n1, the “Percent Effect” value falls from -4.424% to -10.13%.

Going from Cc1cnc(N2CC3(CCN(S(=O)(=O)C4CC4)C3)C2)nc1.O=C(O)C(F)(F)F to O=S(=O)(C1CC1)N1CCC2(CN(c3ncccn3)C2)C1, the “Percent Effect” value falls from -3.978% to -12.56%.

Going from CN(Cc1ccco1)C[C@H]1OC[C@@H]2CCN(Cc3ccsc3)C[C@@H]21.O=C(O)C(F)(F)F.O=C(O)C(F)(F)F to O=C(O)C(F)(F)F.O=C(O)C(F)(F)F.c1cc(CN2CC[C@H]3CO[C@H](CN4CCOCC4)[C@H]3C2)cs1, the “Percent Effect” value rises from -7.864% to 117.2%.

Compared with O=C(C1CCOCC1)N1C[C@@H]2CN(Cc3ccsc3)CCO[C@@H]2C1.O=C(O)C(F)(F)F, O=C(O)C(F)(F)F.O=C(O)C(F)(F)F.c1cc(CN2CC[C@@H]3[C@@H](CO[C@H]3CN3CCOCC3)C2)cs1 is higher in “Percent Effect” value: 4.767% for the first, 92.79% for the second.

Going from CN1CCN(C[C@@H]2OC[C@H]3CN(Cc4ccsc4)CC[C@H]32)CC1.O=C(O)C(F)(F)F.O=C(O)C(F)(F)F.O=C(O)C(F)(F)F to Cc1ccc(CN2CC[C@H]3CO[C@H](CN4CCN(C)CC4)[C@H]3C2)o1.O=C(O)C(F)(F)F.O=C(O)C(F)(F)F.O=C(O)C(F)(F)F, the “Percent Effect” value falls from -2.359% to -46.51%.

First: Cc1ccc(CN2CC[C@H]3CO[C@H](CN4CCCC4)[C@H]3C2)o1.O=C(O)C(F)(F)F.O=C(O)C(F)(F)F
Second: CN1CCN(C[C@H]2OC[C@@H]3CCN(Cc4ccsc4)C[C@@H]32)CC1
The “Percent Effect” value of the first is lower: -21.11% for the first, 98.94% for the second.

First: O=C(Nc1ccnc(OC2CCOC2)c1)C1CCC1 (stereo not drawn)
Second: CN(Cc1cc(C2CC2)on1)C(=O)C(c1cccnc1)N1CCCC1 (stereo not drawn)
The “Percent Effect” value of the first is lower: -17.8% for the first, -7.414% for the second.

Going from Cc1cc(CN2CCC(CNC(=O)c3ccc(O)c(Cl)c3)C2)[nH]n1 (stereo not drawn) to Cc1ccc2oc(=O)n(CCC(=O)N3CCN(C)C(=O)C3)c2c1, the “Percent Effect” value falls from 12.57% to 7.292%.

First: Cc1nc(C(=O)N2CCCCC2c2ccc(CN(C)C)cc2)c(C)o1 (stereo not drawn)
Second: CNc1nc(C(=O)N2CCCCC2c2ccc(CN(C)C)cc2)cs1 (stereo not drawn)
The “Percent Effect” value of the first is higher: -1.477% for the first, -11.93% for the second.

Going from CNS(=O)(=O)c1ccc(C(=O)N2CCCC2Cc2ccccc2)o1 (stereo not drawn) to CNS(=O)(=O)c1ccc(C(=O)N2CCCC2c2ccccc2)o1 (stereo not drawn), the “Percent Effect” value falls from 9.44% to -8.711%.

Going from CN(C)Cc1ccc(C2CCCCN2C(=O)c2ncccc2O)cc1 (stereo not drawn) to CNS(=O)(=O)c1ccc(C(=O)N2CCCCC2c2ccc(C)cc2)o1 (stereo not drawn), the “Percent Effect” value rises from 1.796% to 124%.

Going from NS(=O)(=O)c1ccc(C(=O)N2CCCC2c2ccccc2)o1 (stereo not drawn) to CNS(=O)(=O)c1ccc(C(=O)N2CCCC2c2ccccc2C)o1 (stereo not drawn), the “Percent Effect” value rises from 114.9% to 116.1%.

Compared with CNS(=O)(=O)c1ccc(C(=O)N2CCCC2c2cnn(C)c2)o1 (stereo not drawn), CNCc1cn(C2CCN(C(=O)NCc3ccco3)CC2)nn1 is higher in “Percent Effect” value: -2.298% for the first, 17.43% for the second.

First: O=c1ccncn1Cc1csc(C2CC2)n1
Second: COCc1cn(C2CCN(Cc3ccc(Cl)s3)CC2)nn1
The “Percent Effect” value of the first is lower: -22.65% for the first, 0.9369% for the second.

Compared with Cc1cc(C)cc(CCC(=O)NC(C)c2nnn[nH]2)c1 (stereo not drawn), Cc1cc(C)cc(N2CCN(C(=O)CCN3C[C@@H]4CC[C@H]3C4)CC2=O)c1 is higher in “Percent Effect” value: -2.993% for the first, 110.5% for the second.

First: CCCn1nc2c(cc1=O)CN(Cc1ncc(C(C)(C)C)o1)CC2
Second: COCCc1noc(CN(C)C(=O)C(C)N2CCc3ccccc3C2)n1 (stereo not drawn)
The “Percent Effect” value of the first is lower: 7.183% for the first, 110.4% for the second.

First: c1ccc2c(N3CCCCC3)cnnc2c1
Second: Cc1noc(C2CCCN(CC(=O)N3CCc4ccccc4C3)C2)n1 (stereo not drawn)
The “Percent Effect” value of the first is lower: -32.94% for the first, 4.147% for the second.

Going from CN(Cc1ccco1)c1ccc(C(=O)NCCCc2ccccn2)cn1 to COCCc1noc(CN(C)C(=O)C2COc3ccccc3C2)n1 (stereo not drawn), the “Percent Effect” value falls from -0.2765% to -1.856%.

Compared with CN1CC[C@@H]2[C@@H]1CCN2Cc1ccc2c(c1)OCO2, O=C(CCN1C[C@@H]2CC[C@H]1C2)N1CCN(c2cccc(Cl)c2)C(=O)C1 is higher in “Percent Effect” value: -14.63% for the first, 108.3% for the second.

First: CSC(C)CCN1CCC(n2cc(C3CCCCC3)nn2)CC1 (stereo not drawn)
Second: CC(CCN1CCC(n2cc(CCO)nn2)CC1)c1ccccc1 (stereo not drawn)
The “Percent Effect” value of the first is lower: -13.53% for the first, 92.59% for the second.

Going from COCc1cn(C2CCN(C(=O)Cc3ccsc3)CC2)nn1 to COCc1cn(C2CCN(CCC(C)c3ccccc3)CC2)nn1 (stereo not drawn), the “Percent Effect” value rises from -0.9661% to 99.11%.

Compared with CNCc1cn(C2CCN(CCC(C)c3ccccc3)CC2)nn1 (stereo not drawn), CC(C(=O)N(C)Cc1noc(C2CCC2)n1)N1CCc2ccccc2C1 (stereo not drawn) is higher in “Percent Effect” value: 95.9% for the first, 96.98% for the second.

Going from CSCc1noc(CN(C)C(C)c2nc(C)sc2C)n1 (stereo not drawn) to CC(C)c1cc(CN(C)C(=O)C(C)N2CCc3ccccc3C2)no1 (stereo not drawn), the “Percent Effect” value rises from -2.011% to 103.9%.

First: COc1cccc2c1N(Cc1noc(C3CC3)n1)CCC2
Second: CCCn1cnnc1CNC(=O)C1COc2c(cccc2OC)C1 (stereo not drawn)
The “Percent Effect” value of the first is higher: -4.254% for the first, -10.56% for the second.

Compared with CC(C(=O)N(C)C)N1CCc2onc(-c3cccc(F)c3)c2C1 (stereo not drawn), COc1cccc(N2CCN(C(=O)CCO)CC2=O)c1 is higher in “Percent Effect” value: -12.34% for the first, 0.6756% for the second.

First: COCCN1C[C@H]2CC[C@@H]1CN(C(=O)CCc1c(C)nn(C)c1C)C2
Second: CN(C)c1nc2c(c(N(C)C)n1)CCN(C(=O)CN1C[C@@H]3CC[C@H]1C3)C2
The “Percent Effect” value of the first is higher: 8.536% for the first, -4.711% for the second.

Going from Cc1ccc(N2CCN(C(=O)CN3C[C@@H]4CC[C@H]3C4)CC2=O)cc1 to Cc1ccc(N2CCCC(N3CCC(CO)CC3)C2=O)cc1 (stereo not drawn), the “Percent Effect” value falls from 111.2% to -5.905%.

First: COc1cccc(N2CCN(C(=O)C(O)c3cccc(Cl)c3)CC2=O)c1 (stereo not drawn)
Second: CC(C)Cn1cncc1Cn1cccc(C(F)(F)F)c1=O
The “Percent Effect” value of the first is lower: -25.1% for the first, 13.38% for the second.

— ChEMBL document CHEMBL3988442, “University of Dundee, Small-Polar-MMV Screening Library” (2021)
